TDP1 cell CPT: growth inhibition of DT40 Tdp1-/-;hTDP1 cells with camptothecin (screen for TDP1 inhibitors); chicken DT40 Tdp1-/-;hTDP1 cells + 20 nM CPT, ATP luminescence, 48 h; Potency, µM (doses to about 46.2 µM), for inactives: at the highest dose activity change, negative = growth inhibition, most hits filed as inhibitors; hit rate 12% among 420,000; also: potency is read from the fitted curve at half-maximal effect; % is scaled to controls: 0 for no effect and ±100 for the full control effect; nearly all actives have a fitted effect of over 55% in size
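Cell growth measured by CellTiter-Glo luminescence after a minimum 48 h, 37 C compound exposure with 20 nM CPT in Tdp1-knockout DT40 cells stably expressing hTDP1, seeded 400/well; qHTS titration format.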
TGFb inhibitor: inhibitors of TGF-b signaling; Potency, µM (titrated, usually from 46.1 µM), inactives show at the highest dose activity, negative = inhibition, usual class: inhibitors; hit rate 1.2% among 410,000; HepG2 CAGA-GFP TGF-b/SMAD3 reporter, GFP fluorescence, 18 h; TGF-beta stimulated, 500 pg/mL final; AID 588855; also: potency is read from the fitted curve at half-maximal effect; % is scaled to controls: 0 for no effect and ±100 for the full control effect; nearly all actives have a fitted effect of over 65% in size
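Smad-responsive CAGA-GFP expression was quantified in HEPG2 cells exposed to compounds and 500 pg/mL final TGF-beta for 18 h at 37 degrees C; unstimulated wells defined full inhibition.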
DT40 TDP1 no CPT: qHTS for Inhibitors of human tyrosyl-DNA phosphodiesterase 1 (TDP1): qHTS in cells in absence of CPT; DT40 Tdp1-/- hTDP1 cells, no CPT, ATP luminescence, 48 h; Potency, µM (series often up to 46.2 µM), without a hit: at the top dose activity change, negative = growth inhibition, usual class: inhibitors; AID 686978, 2013; hit rate 15% among 420,000; also: potency is read from the fitted curve at half-maximal effect; % is scaled to controls: 0 for no effect and ±100 for the full control effect; nearly all actives have a fitted effect of over 55% in size
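Readout: luminescence from CellTiter-Glo after 30 min in the dark at RT. Cells: DT40 Tdp1-/- with stable hTDP1, 400/well. Exposure: compounds alone, ≥48 hr, 37 °C.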
TDP1 block: blocks human tyrosyl-DNA phosphodiesterase 1; Q9NUW8; recombinant TDP1, AlphaScreen DNA substrate cleavage; Potency, µM (highest dose often 130 µM), without a hit: at the highest dose activity change, negative = inhibition, actives largely listed as inhibitors; hit rate 0.28% among 350,000; AID 485290; also: potency is read from the fitted curve at half-maximal effect; % is scaled to controls: 0 for no effect and ±100 for the full control effect; nearly all actives have a fitted effect of over 40% in size
Target sequence (Q9NUW8 whole entry, looked up): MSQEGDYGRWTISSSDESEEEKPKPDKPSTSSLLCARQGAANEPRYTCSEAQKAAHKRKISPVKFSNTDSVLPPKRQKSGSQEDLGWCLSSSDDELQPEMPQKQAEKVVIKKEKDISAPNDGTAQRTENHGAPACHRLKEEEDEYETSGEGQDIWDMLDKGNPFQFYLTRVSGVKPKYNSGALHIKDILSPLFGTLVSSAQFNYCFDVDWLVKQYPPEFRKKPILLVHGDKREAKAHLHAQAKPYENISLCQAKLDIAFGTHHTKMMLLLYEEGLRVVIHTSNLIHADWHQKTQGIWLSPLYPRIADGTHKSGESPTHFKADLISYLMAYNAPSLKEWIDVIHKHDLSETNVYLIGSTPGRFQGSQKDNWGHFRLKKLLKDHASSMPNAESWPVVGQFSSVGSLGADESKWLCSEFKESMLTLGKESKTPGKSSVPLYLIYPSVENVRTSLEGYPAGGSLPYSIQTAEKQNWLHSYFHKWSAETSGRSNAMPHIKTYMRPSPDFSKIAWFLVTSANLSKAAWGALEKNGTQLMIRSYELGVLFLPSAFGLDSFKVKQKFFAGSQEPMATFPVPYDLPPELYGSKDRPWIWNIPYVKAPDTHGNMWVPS
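Recombinant human Tdp1 (E. coli-expressed, 1 nM final) preincubated with compounds 15 min at room temperature, then 5'-biotin/3'-phosphotyrosine-FITC DNA substrate (15 nM final) added for 5 min. AlphaScreen beads (10 ug/ml final) added 10 min; cleavage lowers signal.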
HepG2 viability: HepG2 cytotoxicity, counter-screen for TGF-b inhibitors. HepG2 CAGA-GFP viability, ATP luminescence, 18 h. Potency, µM (highest dose often 46.1 µM), without a hit: top-dose activity change, negative = cytotoxicity, most hits filed as cytotoxic. hit rate 0.76% among 410,000. AID 588856; also: potency is read from the fitted curve at half-maximal effect
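HepG2 CAGA-GFP cells (1000/well, DMEM with 1% FBS) received compound, then TGF-beta at 500 pg/mL final, and were incubated 18 hours at 37 degrees C. Viability was read by CellTiter-Glo luminescence. Media-only wells were set as complete cell-killing and DMSO as no toxicity.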
IL-1B inflam inh: inhibitors of inflammasome signaling (IL-1 beta secretion) | activity change, % at 57.5 µM | AID 743279 | hit rate 4.7% among 360,000 | THP-1 LPS/ATP IL-1B secretion, AlphaLISA, 16 h; hits give low values; in the data active = activity change below about -50%; inconclusive = mostly about -30% to -49%; also: % is scaled to controls: 0 for no effect and ±100 for the full control effect
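THP-1 cells pretreated 1 hr with compounds (up to 57.5 uM final), then stimulated with LPS (250 ng/mL final) plus ATP (1.25 mM final); secreted IL-1B measured by AlphaLISA after 16 hr, decreased signal indicating inhibition.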
Starred values were filed as active, the others as inactive; [ ] = another dose, or the depositor's remark. Compounds with a hit are over-represented: about 19% of the library has one in this group of screens. Unless noted, calls follow the shape of the dose curve; as a rule, active = well fitted curve in the direction sought with a large enough effect; inconclusive = small, poorly fitted or top-dose-only effect, or another doubt; inactive = no such curve, though single readings can be large; an effect the other way counts as inactive or inconclusive.

For C#CCOCCOCCOCCNc1nc(N2CCN(C(=O)[C@H]([C@@H](C)CC)n3cc([C@@H](N)Cc4ccc(O)cc4)nn3)CC2)nc(N2CCN(C(=O)[C@H](Cc3cc4ccccc4[nH]3)n3cc([C@@H](N)CC(C)C)nn3)CC2)n1 the results were TDP1 cell CPT 23.1µM*, TGFb inhibitor inconclusive, DT40 TDP1 no CPT inconclusive, TDP1 block 5.0%, HepG2 viability -4.1% and IL-1B inflam inh -16.7.
CSc1ccccc1OCc1cc(C(=O)NCCCn2nc(C)cc2C)no1 was read as TDP1 cell CPT 16.4µM*, TGFb inhibitor -5.3%, DT40 TDP1 no CPT 20.6µM*, TDP1 block 2.9%[56.1 µM], HepG2 viability -38.5% and IL-1B inflam inh -12.9.
`COc1ccc(CC(=O)NO)cc1` gave TDP1 cell CPT -6.5% and DT40 TDP1 no CPT inconclusive.
Screening CCOC(=O)N1CCN(c2nc(-c3cccs3)nc3ccccc23)CC1 returned TDP1 cell CPT 23.1µM*, TGFb inhibitor inconclusive, DT40 TDP1 no CPT 14.6µM*, HepG2 viability 6.0% and IL-1B inflam inh inconclusive.
Screening Cc1cc2ccccc2n1CCNC(=O)c1ccccc1 returned TDP1 cell CPT inconclusive, TGFb inhibitor 14.0%, DT40 TDP1 no CPT inconclusive, TDP1 block 3.9%, HepG2 viability -33.4% and IL-1B inflam inh -10.5.
For CC(CCc1ccc(O)cc1)NCc1ccc(Br)cc1 (stereo not given) the results were TDP1 cell CPT 11.6µM*, TGFb inhibitor inconclusive, DT40 TDP1 no CPT 16.4µM*, HepG2 viability -24.1% and IL-1B inflam inh -10.8.
S=C(NCc1ccco1)NCc1ccco1 was read as TDP1 cell CPT inconclusive, TGFb inhibitor -24.3%, DT40 TDP1 no CPT 25.9µM*, HepG2 viability 5.1% and IL-1B inflam inh 4.1.
For C=CC[C@@H](CC(=O)OC(C)(C)C)C(=O)OC[C@H]1CCCN1C(=O)[C@@H](CC=C)CC(=O)NCCO the results were TDP1 cell CPT -2.5%, TGFb inhibitor -2.6%, DT40 TDP1 no CPT -24.5%, TDP1 block -0.1%, HepG2 viability -3.8% and IL-1B inflam inh -1.2.
CCn1nc(C)cc1C(=O)NC1CCCc2c1cnn2-c1ccc(C)c(C)c1 (stereo not given) was read as TDP1 cell CPT inconclusive, TGFb inhibitor inconclusive, DT40 TDP1 no CPT inconclusive, TDP1 block 5.6%, HepG2 viability -5.6% and IL-1B inflam inh 24.2.
O=C(NCCc1ccccc1)c1ccc2c(c1)N(Cc1ccc(F)cc1)C(=O)CS2 was read as TDP1 cell CPT inconclusive, TGFb inhibitor -21.0%, DT40 TDP1 no CPT 16.4µM*, TDP1 block 2.6% and HepG2 viability -12.8%.
`O=C(O)C(Cc1ccccc1N(CCO)CCO)N1C(=O)c2ccccc2C1=O` (stereo not given) gave TDP1 cell CPT 10.2%, TGFb inhibitor -2.5%, DT40 TDP1 no CPT -12.2%, HepG2 viability 6.7% and IL-1B inflam inh 10.4.
`COc1cc(OC)cc(C(=O)NNC(=O)c2ccccn2)c1` gave TDP1 cell CPT 2.91µM*, TGFb inhibitor -31.2%, DT40 TDP1 no CPT 6.51µM*, TDP1 block 6.9%, HepG2 viability -26.3% and IL-1B inflam inh 146.2.
`CC(=O)C1=CCC(c2cccc3ccccc23)N(S(=O)(=O)c2ccc(C)cc2)C1` (stereo not given) gave TDP1 cell CPT inconclusive, TGFb inhibitor -14.7%, DT40 TDP1 no CPT 18.4µM*, HepG2 viability -3.9% and IL-1B inflam inh -15.8.
`Cc1ccc(S(=O)(=O)N2[C@@H](c3ccc(Cl)cc3)C(C(=O)O)=CC[C@H]2c2cccc(Cl)c2)cc1` gave TDP1 cell CPT -24.7%, TGFb inhibitor -0.7%, DT40 TDP1 no CPT 3.1%, TDP1 block 1.0%, HepG2 viability 4.4% and IL-1B inflam inh 26.0.
CCOc1ccccc1C(=O)N1CCC(C(=O)c2ccc(F)cc2)CC1 was read as TDP1 cell CPT inconclusive, TGFb inhibitor -3.4%, DT40 TDP1 no CPT inconclusive, HepG2 viability 3.3% and IL-1B inflam inh -2.5.
O=C(Nc1ccccc1N1CCN(C(=O)c2ccc(Cl)cc2)CC1)c1ccc([N+](=O)[O-])o1 was read as TDP1 cell CPT 20.6µM*, TGFb inhibitor inconclusive, DT40 TDP1 no CPT inconclusive, TDP1 block 6.9%, HepG2 viability -13.9% and IL-1B inflam inh -76.2*.
`COc1ccccc1NC(=O)CN(c1ccc(C23CC4CC(CC(C4)C2)C3)cc1)S(C)(=O)=O` gave TDP1 cell CPT 13µM*, TGFb inhibitor inconclusive, DT40 TDP1 no CPT 14.6µM*, TDP1 block 4.9%, HepG2 viability -3.7% and IL-1B inflam inh -2.2.
COc1ccc(NC(=O)/C=C/c2ccccc2[N+](=O)[O-])c(OC)c1 was read as TDP1 cell CPT inconclusive, TGFb inhibitor 0.0%, DT40 TDP1 no CPT inconclusive, TDP1 block 4.1%, HepG2 viability 0.9% and IL-1B inflam inh -13.3.
For O=C1CSC(=S)N1N=Cc1ccccc1O the results were TDP1 cell CPT inconclusive, TGFb inhibitor 0.0%, DT40 TDP1 no CPT 9.2µM*, HepG2 viability -9.3% and IL-1B inflam inh 9.8.
For Cn1c(SCC(=O)c2ccc3c(c2)Cc2ccccc2-3)nnc1-c1ccccc1 the results were TDP1 cell CPT -28.7%, TGFb inhibitor 30.2%, DT40 TDP1 no CPT 29.1µM*, TDP1 block -7.7%, HepG2 viability 10.3% and IL-1B inflam inh -12.9.
`CCC1OC23CCCCC2C(C#N)(C(=N)O3)C1(C#N)C#N` (stereo not given) gave TDP1 cell CPT inconclusive, TGFb inhibitor 46.1%, DT40 TDP1 no CPT 13µM*, TDP1 block 1.9%, HepG2 viability 3.4% and IL-1B inflam inh -5.2.
Screening Nc1nc(CN2CCCCCC2)nc(Nc2ccccc2)n1 returned TDP1 cell CPT -0.6%, TGFb inhibitor 3.4%, DT40 TDP1 no CPT -13.0%, TDP1 block 7.9%, HepG2 viability -15.7% and IL-1B inflam inh 2.3.
COc1ccc(C2c3c(n(C)c4ccccc34)C(=O)N2CC(=O)Nc2ccc(C)cc2Cl)cc1 (stereo not given) was read as TDP1 cell CPT inconclusive, TGFb inhibitor inconclusive, DT40 TDP1 no CPT inconclusive, TDP1 block 5.6% and HepG2 viability -16.7%.
Screening Cn1c(Cn2nnc3ccccc32)nnc1SCC(=O)N1c2ccccc2Sc2ccccc21 returned TDP1 cell CPT 13µM*, TGFb inhibitor -27.0%, DT40 TDP1 no CPT 16.4µM*, TDP1 block 9.6%, HepG2 viability 0.6% and IL-1B inflam inh -3.4.
